From PubChem BioAssay (Tox21)
Inconclusive results are not listed. Calls of active or inactive are those of the source. Calls come from the whole dose curve; as a rule, active = well fitted curve in the direction sought with a large enough effect in the repeat runs; inconclusive = weak or mixed curves; inactive = no such curve, though single readings can be large; an effect the other way counts as inactive or inconclusive.

Assays:
[1] = A CellTox Green Cytotoxicity Assay to monitor cytotoxicity in HEK293 cells - 32 hour (AID 1224881); note: nearly all actives have a fitted effect of over 40% in size
Method in brief: (§1)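 Cytotoxicity was tracked continuously in HEK293 cells by a DNA-binding dye excluded from viable cells. Compounds were transferred in DMSO 5 h after seeding; fluorescence was recorded at intervals up to 40 h.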

[2] = A CellTox Green Cytotoxicity Assay to monitor cytotoxicity in HepG2 cells - 0 hour (AID 1224882); note: nearly all actives have a fitted effect of over 35% in size
Method in brief: (§2)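 Real-time, homogeneous cytotoxicity readout: dead-cell DNA staining by CellTox Green in HepG2 monolayers, fluorescence measured at timed intervals up to 40 h of continuous compound exposure.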

[3] = A CellTox Green Cytotoxicity Assay to monitor cytotoxicity in HepG2 cells - 32 hour (AID 1224883); note: nearly all actives have a fitted effect of over 50% in size
Method in brief: as §2

[4] = A CellTox Green Cytotoxicity Assay to monitor cytotoxicity in HEK293 cells - 8 hour (AID 1224884); note: nearly all actives have a fitted effect of over 35% in size
Method in brief: as §1

[5] = qHTS RealTime-Glo MT Cell Viability Assay in HepG2 cells - 16 hour (AID 1224885); note: nearly all actives have a fitted effect of over 50% in size
Method in brief: (§3)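 Luminescence read-out: viable HepG2 cells reduce a prosubstrate to a NanoLuc substrate, giving a signal proportional to live cell number. Reads taken at 0, 8, 16, 24, 32 and 40 h of compound exposure at 37 C.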

[6] = qHTS RealTime-Glo MT Cell Viability Assay in HEK293 cells - 8 hour (AID 1224887); note: top concentration of the series differs between compounds; nearly all actives have a fitted effect of over 50% in size
Method in brief: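 Nonlytic bioluminescent viability monitoring. HEK293 at 600 cells/well with reagent; 5 h settle; compound transfer by pintool; plates held at 37 C and read at set time points.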

[7] = A CellTox Green Cytotoxicity Assay to monitor cytotoxicity in HEK293 cells - 16 hour (AID 1224888); note: nearly all actives have a fitted effect of over 35% in size
Method in brief: as §1

[8] = qHTS RealTime-Glo MT Cell Viability Assay in HepG2 cells - 0 hour (AID 1224889); note: nearly all actives have a fitted effect of over 50% in size
Method in brief: as §3

[9] = A CellTox Green Cytotoxicity Assay to monitor cytotoxicity in HepG2 cells - 8 hour (AID 1224890); note: nearly all actives have a fitted effect of over 45% in size
Method in brief: as §2

[10] = qHTS RealTime-Glo MT Cell Viability Assay in HEK293 cells - 24 hour (AID 1224886); note: nearly all actives have a fitted effect of over 50% in size; note: potency is the fitted concentration of half-maximal effect
Method in brief: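 Nonlytic real-time viability readout: viable cells convert prosubstrate to NanoLuc substrate, giving luminescence proportional to live cell number. HEK293, 600 cells/well, compound added after 5 h, continuous culture at 37 C.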

Measured: Potency

CCOC(=O)CC(=O)C(=O)OCC
not listed: [10]
inactive: all other assays above

CCCCC(CC)C(=O)OCCOCCOCCOCCOC(=O)C(CC)CCCC (centres undefined)
not listed: [10]
inactive: all other assays above

CCCCCCCC/C=C\CCCCCCCC(=O)OC
not listed: [6]
inactive: all other assays above

C[N+]1(C)CCC(=C(c2ccccc2)c2ccccc2)CC1
not listed: [6]
inactive: all other assays above

CCCCCCCC/C=C\CCCCCCCC(=O)OC(CO)CO
not listed: [6]
inactive: all other assays above

Fc1ccccc1[C@@H](F)COC1CCC(Nc2ncnc3[nH]ncc23)CC1 (some centres undefined)
active: [10] 21.9 µM
not listed: [6] | [8]
inactive: all other assays above

O=C(O)Cc1ccc(-c2ccccc2)cc1
not listed: [10]
inactive: all other assays above

Fc1c(F)c(F)c(Br)c(F)c1F
not listed: [6]
inactive: all other assays above

C=CC(C)(C)CC(=O)OC
active: [10] 1.38 µM
not listed: [6]
inactive: all other assays above

O=C1OCCN1/N=C/c1ccc([N+](=O)[O-])o1
not listed: [10]
inactive: all other assays above

CCOC(=N)CC(=O)OCC
not listed: [6]
inactive: all other assays above

CC(C)C(=O)O
not listed: [6]
inactive: all other assays above

C(=C\c1ccccc1)/CN1CCN(C(c2ccccc2)c2ccccc2)CC1
not listed: [10]
inactive: all other assays above

CCCCCC=CCC=CCCCCCCCC(=O)OCC
not listed: [6]
inactive: all other assays above

CCCOC(=O)c1ccc(N)cc1
not listed: [10]
inactive: all other assays above
